Our source for the growth inhibition values is PubChem BioAssay (NCI).

Assay [1] can be described thus: NCI Yeast Anticancer Drug Screen. Data for the rad50 strain (AID 155).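 Note: 0% = growth of vehicle-only cultures of the same strain.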 The settings on record: S. cerevisiae rad50 strain growth inhibition, active compounds read high. Summed up:
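Compounds were tested on a yeast strain with an engineered DNA damage repair alteration; the reported value is growth inhibition normalised to vehicle treatment.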

Assay [2] is described as follows: NCI Yeast Anticancer Drug Screen. Data for the mec2-1 strain (AID 157). Particulars: S. cerevisiae mec2-1 strain, active compounds read high. In short, it runs like this:
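Each compound was tested on mec2-1 yeast, a strain altered in DNA damage repair or cell cycle control. Growth inhibition is reported relative to vehicle.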

Assay [3] can be described thus: NCI Yeast Anticancer Drug Screen. Data for the sgs1 mgt1 strain (AID 161).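 Note: 0% = growth of cultures given vehicle only.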 Particulars: S. cerevisiae sgs1 mgt1 strain, active compounds read high. Summed up:
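Mutant yeast exposed to compound; growth scored against vehicle-only wells.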

The nature of assay [4]: NCI Yeast Anticancer Drug Screen. Data for the cln2 rad14 strain (AID 165).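 Note: 0% = growth equal to vehicle treated cultures.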 Particulars: S. cerevisiae cln2 rad14 strain, active compounds read high. Summed up: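 Test compounds were added to cln2 rad14 yeast cultures; inhibition of growth was then determined by comparison with vehicle treatment.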
Assay [5] can be described thus: NCI Yeast Anticancer Drug Screen. Data for the bub3 strain (AID 167). Particulars: S. cerevisiae bub3 mutant strain, active compounds read high. Summed up: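 Growth of a checkpoint-deficient yeast mutant is measured after compound exposure. Values represent inhibition relative to vehicle.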
Assay [6] can be described thus: NCI Yeast Anticancer Drug Screen. Data for the mlh1 rad18 strain (AID 175). Particulars: S. cerevisiae mlh1 rad18 strain growth inhibition, active compounds read high. Summed up: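 Inhibition values reflect reduced growth of mutant yeast versus vehicle-treated controls following compound exposure; the mutations affect DNA damage repair.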
[7] abbreviates: at 5.0 µM (retest, dose inferred, filed as 0.5).
The mark [8] stands for this setting: at 50.0 µM (retest, dose inferred, filed as 5.0).

Compounds without any hit were thinned out: in the full panel of roughly 79,000, 15% have a hit. Values without a mark were called inactive. The source made the active and inactive calls. Cut-off read from the data, not from the text of the source: active = growth inhibition above about 70%; inactive = the rest.

On to `CCN(CC)CCOC(=O)C1C(c2ccccc2)C1(c1ccccc1)c1ccccc1` (stereo not drawn), for which the growth inhibition in assay [1] (setting [7]) is 1%; in assay [1] (setting [8]), 77% (active); in assay [1] (at 50.0 µM), 73% (active); in assay [2] (setting [7]), 4%; in assay [2] (setting [8]) it was 63%; in assay [2] (at 50.0 µM), 62.8%. Moreover, the growth inhibition is 8% in assay [3] (setting [7]); 97% (active) in assay [3] (setting [8]); 88.7% (active) in assay [3] (at 50.0 µM); 3% in assay [4] (setting [7]); 60% in assay [4] (setting [8]); 77.3% (active) in assay [4] (at 50.0 µM). The growth inhibition in assay [5] (setting [7]) was 8%; in assay [5] (setting [8]), 85% (active); in assay [5] (at 50.0 µM), 75.2% (active); in assay [6] (setting [7]), 5%; in assay [6] (setting [8]), 96% (active); in assay [6] (at 50.0 µM), 92.8% (active).

For the molecule `CCC/C(=N\NC(=S)N1CCCCCC1)c1ccccn1`, the growth inhibition in assay [1] (setting [7]) is 69%; in assay [1] (setting [8]) it was 97% (active); in assay [1] (at 50.0 µM) it was 90.3% (active); in assay [2] (setting [7]), 77% (active); in assay [2] (setting [8]), 97% (active); in assay [2] (at 50.0 µM) it was 93.5% (active). Further, the growth inhibition in assay [3] (setting [7]) was 72% (active); in assay [3] (setting [8]) it was 97% (active); in assay [3] (at 50.0 µM), 90.9% (active); in assay [4] (setting [7]), 66%; in assay [4] (setting [8]), 97% (active); in assay [4] (at 50.0 µM) it was 91.7% (active). For the same molecule, the growth inhibition in assay [5] (setting [7]) is 90% (active); in assay [5] (setting [8]), 96% (active); in assay [5] (at 50.0 µM) it was 90.7% (active); in assay [6] (setting [7]), 82% (active); in assay [6] (setting [8]), 96% (active); in assay [6] (at 50.0 µM), 90.2% (active).

Take `CN(C)c1nc(NNS(=O)(=O)c2ccc(N)cc2)nc(N(C)C)n1`: the growth inhibition is 1% in assay [1] (setting [7]); -17% in assay [1] (setting [8]); -27.1% in assay [1] (at 50.0 µM); 2% in assay [2] (setting [7]); -1% in assay [2] (setting [8]); 7.55% in assay [2] (at 50.0 µM). The growth inhibition is 1% in assay [3] (setting [7]); -72% in assay [3] (setting [8]); -5.75% in assay [3] (at 50.0 µM); 2% in assay [4] (setting [7]); -6% in assay [4] (setting [8]); 55% in assay [4] (at 50.0 µM). Further, the growth inhibition in assay [5] (setting [7]) was -6%; in assay [5] (setting [8]) it was -8%; in assay [5] (at 50.0 µM), -12.3%; in assay [6] (setting [7]) it was -1%; in assay [6] (setting [8]) it was 0%; in assay [6] (at 50.0 µM), 3.85%.

`CCOC(=O)C(C(=O)OCC)C(=O)c1ccccc1C(=O)c1ccccc1`: the growth inhibition was -12% in assay [1] (setting [7]); 44% in assay [1] (setting [8]); 60.8% in assay [1] (at 50.0 µM); -17% in assay [2] (setting [7]); 23% in assay [2] (setting [8]); 34% in assay [2] (at 50.0 µM). Further, the growth inhibition is -9% in assay [3] (setting [7]); 55% in assay [3] (setting [8]); 56.9% in assay [3] (at 50.0 µM); -2% in assay [4] (setting [7]); 2% in assay [4] (setting [8]); 14.8% in assay [4] (at 50.0 µM). Besides, the growth inhibition is -3% in assay [5] (setting [7]); 32% in assay [5] (setting [8]); 51.5% in assay [5] (at 50.0 µM); 1% in assay [6] (setting [7]); 59% in assay [6] (setting [8]); 80.6% (active) in assay [6] (at 50.0 µM).

Turning to `C=C(C)C(=O)OC1CC2=CC(CC3(C)OC3C3OC(=O)C(=C)C13)OC2=O` (stereo not drawn), the growth inhibition was 1% in assay [1] (setting [7]); 19% in assay [1] (setting [8]); 88.8% (active) in assay [1] (at 50.0 µM); 3% in assay [2] (setting [7]); 37% in assay [2] (setting [8]); 87% (active) in assay [2] (at 50.0 µM). The growth inhibition in assay [3] (setting [7]) was 4%; in assay [3] (setting [8]), 35%; in assay [3] (at 50.0 µM), 57.6%; in assay [4] (setting [7]) it was 8%; in assay [4] (setting [8]), 15%; in assay [4] (at 50.0 µM) it was 30.5%. The growth inhibition is 1% in assay [5] (setting [7]); 43% in assay [5] (setting [8]); 78.8% (active) in assay [5] (at 50.0 µM); 4% in assay [6] (setting [7]); 51% in assay [6] (setting [8]); 50.5% in assay [6] (at 50.0 µM).

Consider `CC(C)(C)NC1=NC(C(F)(F)F)(C(F)(F)F)NC(=O)N1`, for which the growth inhibition in assay [1] (setting [7]) was -19%; in assay [1] (setting [8]), 91% (active); in assay [1] (at 50.0 µM), 38.9%; in assay [2] (setting [7]), -20%; in assay [2] (setting [8]) it was 93% (active); in assay [2] (at 50.0 µM), 40.8%. The growth inhibition in assay [3] (setting [7]) is -52%; in assay [3] (setting [8]), 88% (active); in assay [3] (at 50.0 µM), 33.9%; in assay [4] (setting [7]), -21%; in assay [4] (setting [8]), 72% (active); in assay [4] (at 50.0 µM), 21.3%. Moreover, the growth inhibition in assay [5] (setting [7]) is -56%; in assay [5] (setting [8]), 95% (active); in assay [5] (at 50.0 µM), 70.5% (active); in assay [6] (setting [7]) it was -22%; in assay [6] (setting [8]), 92% (active); in assay [6] (at 50.0 µM) it was 12.4%.
